Bioassay records from PubChem.
tim23-1 inh – growth inhibitors of tim23-1 mutant yeast | S. cerevisiae tim23-1 growth, BacTiter-Glo luminescence, 24 h | hit rate 1.3% among 330,000 | AID 463212 | inhibition, % at 20 µM;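 active = growth inhibition of the mutant yeast at or above 50%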;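 note: temperature-sensitive mutant grown at 25 °C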
TIM10 inh – inhibits growth of TIM10 yeast strain | S. cerevisiae TIM10 strain growth, BacTiter-Glo luminescence, 24 h | inhibition, % at 10 µM | hit rate 1.4% among 330,000 | AID 463195;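 active = inhibition of 40% or more at the single tested concentration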;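 note: wild-type TIM10 isogenic control strain grown at permissive 25 °C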
NALP1 inh – blocks the NALP1 inflammasome reconstituted in yeast | S. cerevisiae NALP1/ASC/caspase-1 growth, X-gal OD620, 72 h | inhibition, % at 10 µM | hit rate 0.61% among 280,000 | AID 2071; in the data active = inhibition mostly above about 24%, no sharp cut-off; inactive = mostly below about 32%
NLRP3 yeast inh – NALP3 inhibition in yeast. hit rate 0.39% among 330,000. Yeast reconstituted NLRP3/ASC/caspase-1, beta-gal luminescence, 24 h. AID 2825. inhibition, % at 10 µM;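 active = inhibition of 50% or more; inactive = inhibition below 50%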
tim10-1 inh – tim10-1 yeast growth inhibition. S. cerevisiae tim10-1 ts strain growth, BacTiter-Glo, 24 h. inhibition, % at 20 µM. hit rate 2.2% among 330,000. AID 463190;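 active = inhibition of at least 40%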;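 note: mutant grown at 25 °C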
TIM10 conf – TIM10 yeast growth inhibition, confirmed | S. cerevisiae tim10 strain growth, BacTiter-Glo luminescence, 24 h | inhibition, % at 10 µM | hit rate 63% among 4,600 | shares compounds with TIM10 inh;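 active = inhibition of yeast growth at or above a set limit in either of two replicates at 10 µM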; note: this counterscreen used the strain with wild-type TIM10
A number is an active result. Compounds with a hit are over-represented: about 4% of the library has one in this group of screens.

c1ccc(Cc2nc3ccccc3n2Cc2ccccc2)cc1 was read as tim23-1 inh inactive, TIM10 inh 44, NALP1 inh inactive, NLRP3 yeast inh inactive, tim10-1 inh inactive and TIM10 conf 32.
CC(C)N(Cc1ccccc1)C(=S)NC(=O)C1(C)CC1(Cl)Cl (stereo not drawn) was read as tim23-1 inh inactive, TIM10 inh 41, NALP1 inh inactive, NLRP3 yeast inh inactive, tim10-1 inh inactive and TIM10 conf 33.
CC1=CC(C)(C)N(C(=O)CN2C(=O)CCC2=O)c2ccc(C)cc21 was read as tim23-1 inh inactive, TIM10 inh inactive, NALP1 inh inactive, NLRP3 yeast inh inactive and tim10-1 inh inactive.
O=C(c1ccc(Cn2c(=O)[nH]c3ccccc3c2=O)cc1)N1CCN(c2ccccn2)CC1 was read as tim23-1 inh inactive, TIM10 inh inactive, NALP1 inh inactive, NLRP3 yeast inh inactive and tim10-1 inh inactive.
For CCCN(CCC)CCCNC(=O)c1cc2cc3ccc(OC)cc3nc2o1 the results were tim23-1 inh inactive, TIM10 inh 65, NALP1 inh inactive, NLRP3 yeast inh inactive, tim10-1 inh inactive and TIM10 conf inactive.
For O=C(Nc1ccc2c(c1)nc1n2CCSC1)c1ccco1 the results were tim23-1 inh inactive, TIM10 inh 60, NALP1 inh inactive, NLRP3 yeast inh inactive, tim10-1 inh inactive and TIM10 conf 53.
For COc1ccc(NC(=S)NNC(=O)COc2ccc(Cl)cc2Cl)cc1 the results were tim23-1 inh inactive, TIM10 inh 46.6, NALP1 inh inactive, NLRP3 yeast inh inactive, tim10-1 inh inactive and TIM10 conf inactive.
Screening CCCOc1ccc(/C=C/C(=O)OCC(=O)N(C)c2c(N)n(Cc3ccccc3)c(=O)[nH]c2=O)cc1OCC returned tim23-1 inh inactive, TIM10 inh inactive, NLRP3 yeast inh inactive and tim10-1 inh inactive.
CN(c1ccccc1)c1ccc(/C=C/[N+](=O)[O-])cc1 was read as NALP1 inh inactive.
Cc1ccc(-c2cc3cccc[n+]3cc2-c2ccc(C)cc2)cc1 was read as tim23-1 inh inactive, TIM10 inh 50.8, NALP1 inh inactive, NLRP3 yeast inh inactive, tim10-1 inh inactive and TIM10 conf 52.8.
Cc1ccc(N=C2NC(=O)/C(=C/c3cccnc3)S2)c(C)c1 was read as tim23-1 inh inactive, TIM10 inh inactive, NALP1 inh inactive, NLRP3 yeast inh inactive and tim10-1 inh inactive.
`CCCOc1cccc(C(=O)NC(=S)Nc2cccc(C(F)(F)F)c2)c1` gave tim23-1 inh inactive, TIM10 inh 41, NALP1 inh inactive, NLRP3 yeast inh inactive, tim10-1 inh inactive and TIM10 conf inactive.
Cc1ccc(/C=N/n2c(-c3cccc(Cl)c3)n[nH]c2=S)o1 was read as tim23-1 inh inactive, TIM10 inh 42, NALP1 inh inactive, NLRP3 yeast inh inactive, tim10-1 inh inactive and TIM10 conf inactive.
COc1ccc(N(C)S(=O)(=O)c2ccc3c(c2)NC(=O)CO3)c(OC)c1 was read as tim23-1 inh inactive, TIM10 inh inactive, NALP1 inh inactive, NLRP3 yeast inh inactive and tim10-1 inh inactive.
`S=C(NCc1ccco1)Nc1cccc(Cl)c1Cl` gave tim23-1 inh inactive, TIM10 inh 41, NLRP3 yeast inh inactive, tim10-1 inh inactive and TIM10 conf inactive.
O=C(N/N=C/c1cc([N+](=O)[O-])ccc1O)NC12CC3CC(CC(C3)C1)C2 was read as tim23-1 inh inactive, TIM10 inh 43, NALP1 inh inactive, NLRP3 yeast inh inactive, tim10-1 inh inactive and TIM10 conf inactive.
Screening OCCNC(=S)Nc1ccc(Cl)c(Cl)c1 returned tim23-1 inh inactive, TIM10 inh inactive, NALP1 inh inactive, NLRP3 yeast inh inactive and tim10-1 inh inactive.
`CN1c2ccccc2-c2nc3ccccc3n2C1c1ccccn1` (stereo not drawn) gave tim23-1 inh inactive, TIM10 inh 42.7, NALP1 inh inactive, NLRP3 yeast inh inactive, tim10-1 inh inactive and TIM10 conf inactive.
CCOc1ccc(N(CC(=O)Nc2cc(Cl)ccc2C)S(C)(=O)=O)cc1 was read as tim23-1 inh inactive, TIM10 inh inactive, NALP1 inh inactive, NLRP3 yeast inh inactive and tim10-1 inh inactive.
Screening Cc1cc(C)cc(C(=O)OCC(=O)NC2CCCC2)c1 returned tim23-1 inh inactive, TIM10 inh inactive, NALP1 inh inactive, NLRP3 yeast inh inactive and tim10-1 inh inactive.
For Cc1cc(C)cc(C(=O)OCC(=O)NC(=O)NC2CCCC2)c1 the results were tim23-1 inh inactive, TIM10 inh 96, NLRP3 yeast inh inactive, tim10-1 inh inactive and TIM10 conf inactive.
For Cc1ccc(S(=O)(=O)N2CCN(S(=O)(=O)c3ccccc3Br)C2=O)cc1 the results were tim23-1 inh inactive, TIM10 inh inactive and tim10-1 inh inactive.
For N#C/C(=N\Nc1cc(Cl)cc(Cl)c1)c1nnc2n1CCCCC2 the results were tim23-1 inh inactive, TIM10 inh 41, NALP1 inh inactive, NLRP3 yeast inh inactive, tim10-1 inh inactive and TIM10 conf inactive.
For COc1ccc(-c2[nH]ncc2Oc2ccccc2OC)c(O)c1 the results were tim23-1 inh inactive, TIM10 inh 52, NALP1 inh inactive, NLRP3 yeast inh inactive, tim10-1 inh inactive and TIM10 conf inactive.
`COc1ccc(/C(C)=N/NC(=S)NCCc2ccccc2)c(O)c1` gave tim23-1 inh inactive, TIM10 inh 43.2, NALP1 inh inactive, NLRP3 yeast inh inactive, tim10-1 inh inactive and TIM10 conf 36.6.
CCCc1ccc(Oc2cn[nH]c2-c2ccc(O)cc2O)cc1 was read as tim23-1 inh inactive, TIM10 inh 44, NALP1 inh inactive, NLRP3 yeast inh inactive, tim10-1 inh inactive and TIM10 conf 72.
`Cc1ccccc1NC(=O)c1ccc(OCc2c(C)noc2C)cc1` gave tim23-1 inh inactive, TIM10 inh inactive, NLRP3 yeast inh inactive and tim10-1 inh inactive.
`CC(NC(=O)c1ccc(Br)cc1)c1ccc2c(c1)CCCC2` (stereo not drawn) gave tim23-1 inh inactive, TIM10 inh inactive, NALP1 inh inactive, NLRP3 yeast inh inactive and tim10-1 inh inactive.
Screening COc1ccc(CNC(=S)NC(C)CCc2ccccc2)cc1 (stereo not drawn) returned tim23-1 inh inactive, TIM10 inh 53, NALP1 inh inactive, NLRP3 yeast inh inactive, tim10-1 inh inactive and TIM10 conf inactive.
For O=C(COc1ccccc1)N=C1SC2CS(=O)(=O)CC2N1c1ccccc1 (stereo not drawn) the results were tim23-1 inh inactive, TIM10 inh 96.9, NALP1 inh inactive, NLRP3 yeast inh inactive, tim10-1 inh inactive and TIM10 conf inactive.
For O=C(COC(=O)c1cc(Cl)ccc1[N+](=O)[O-])NC1CC1 the results were tim23-1 inh inactive, TIM10 inh inactive, NLRP3 yeast inh inactive and tim10-1 inh inactive.
